Data reported in PubChem BioAssay (NCI).
Compounds without any hit were thinned out: in the full panel of roughly 83,000, 20% have a hit.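 Interpretation: 100, growth as untreated; towards 0, rising growth inhibition; 0, no net growth; 0 to -100, cell death. Compounds scoring below 10 were considered active.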 Calls of active or inactive are those of the source.

test system: MALME-3M melanoma; assay: NCI-60 one-dose screen, 48 h (100 = growth as untreated, 0 = no growth, -100 = all killed); settings: 10 µM unless noted

| Structure (SMILES) | growth |
| --- | --- |
| COc1cc2nc(N3CCC[C@@H](NC4=CC(=O)c5ccccc5C4=O)C3)nc(N)c2cc1OC | 94.8% (inactive) |
| O=S(=O)(c1ccccc1)n1ccc(-c2ccc3c(c2)CCO3)n1 | 94% (inactive) |
| O=C(CNc1ccc(Cl)cc1)Nc1ccc(-c2nc3ccccc3s2)cc1 | -30.5% (active) |
| COc1ccc(/C=C2\CCCC3=C2NC(C)=NC3c2ccc(OC)c(OC)c2)cc1OC (stereo not drawn) | -0.933% (active) |
| COc1cc(OC)c(C(=O)/C=C/c2ccc(C(F)(F)F)cc2)c(OC)c1 | 75.3% (inactive) |
| O=C(CCl)NCCNc1nccc(Nc2ccc(S(=O)(=O)Nc3ccccn3)cc2)n1 | 10.2% (inactive) |
| O=C(O)c1ccc(-n2c(=O)c3ccccc3c3ccccc3c2=O)cc1 | 109% (inactive) |
| Cc1nn(-c2ccc(Cl)cc2)c(=O)n1CCOc1ccccc1Cl | 103% (inactive) |
| CC(C)(C)OC(=O)N[C@@H](Cc1ccccc1)C(=O)N(Cc1ccccc1)C1(C(=O)NCc2ccccc2)CCN(Cc2ccccc2)CC1 | 25.6% (inactive) |
| COc1ccc(C(=O)c2cc(OC)c(OC)c(OC)c2)cc1/C=C/C(=O)c1ccc(OC)c(OC)c1 | 56.6% (inactive) |
| CCCCNC(=O)NS(=O)(=O)c1ccc(N2N=C(c3ccc(C)cc3C)CC2c2ccc(OC)cc2)cc1 (stereo not drawn) | 108% (inactive) |

test system: MDA-MB-231 breast; assay: as above; settings: 10 µM unless noted

| Structure (SMILES) | growth |
| --- | --- |
| C[C@]12CC[C@@H]3c4cc(O)c(O)cc4CC[C@H]3[C@@H]1CC[C@@H]2O | 48.1% (inactive) |
| CCCOC(=O)C1(O)CCCC1 | 112% (inactive) |
| COC1=CC(c2ccc[nH]2)=N/C1=C\c1[nH]c(C)c(C(=O)CCCCC(=O)NCc2ccccc2)c1C | -30.5% (active) |
| O=C(NNC(=S)Nc1ccccc1)c1ccccn1 | 43.5% (inactive) |
| COc1cc(NC(=O)CCl)ccc(=O)c1 | 58.6% (inactive) |
| COc1ccc(S(=O)(=O)N2CCN(c3cc4c(cc3F)c(=O)c(C(=O)O)cn4C3CC3)CC2)c(OC)c1 | 101% (inactive) |
| COc1ccc(Cn2cc(COc3cc(/C=C/C(=O)c4cc(OC)c(OC)c(OC)c4)ccc3OC)nn2)cc1 | 84.9% (inactive) |
| COc1cc(C(=O)OCCCCCCCCCCC[P+](c2ccccc2)(c2ccccc2)c2ccccc2)ccc1O | -69.4% (active) |
| CC(C(=O)n1cc(-c2ccccc2)c(-c2ccccc2)c1)c1ccccc1 (stereo not drawn) | 108% (inactive) |
| C=CCOc1cccc(/C=C/C(=O)c2sc(Nc3cccnc3)nc2C)c1 | 95.4% (inactive) |
| O=C(CCCn1c(=O)c2sc3ccccc3c2n2nnc(-c3ccccc3)c12)NCCc1cnc[nH]1 | -70.8% (active) |
| CCC1CCc2nc3sc(C(=O)Nc4cccc(C)c4)c(N)c3cc2C1 (stereo not drawn) | 79.8% (inactive) |
| Cc1cccc(NC(=O)c2sc3nc4c(cc3c2N)CCCC4)c1 | 60.9% (inactive) |
| COc1ccc(-c2cn[nH]c2-c2cc(OC)c3c(c2)OCCO3)cc1 | 17.1% (inactive) |
| CC(C)C[C@H](NC(=O)Cn1ccc(NCc2ccccc2)cc1=O)B(O)O | 28% (inactive) |
| CC[C@H](C)[C@H]1NC(=O)[C@@H](N[C@](C)(O)[C@@H](N)CC(C)C)[C@@H](C)OC(=O)[C@H](Cc2ccc(OC)cc2)N(C)C(=O)[C@@H]2CCCN2C(=O)[C@H](CC(C)C)NC(=O)[C@@H](C)C(=O)[C@H](C(C)C)OC(=O)C[C@@H]1O | -15.8% (active) |
| CCNC(=O)C1CCCN1C(=O)C(CCCN=C(N)N)NC(=O)C(CC(C)C)NC(=O)C(CC(C)C)NC(=O)C(Cc1ccc(O)cc1)NC(=O)C(CO)NC(=O)C(Cc1c[nH]c2ccccc12)NC(=O)C(Cc1cnc[nH]1)NC(=O)C1CCC(=O)N1 (stereo not drawn) | 112% (inactive) |
| COC(=O)c1cc(-c2cccs2)c(C#N)c(N)c1C#N | 94.3% (inactive) |
| O=C1N=C(c2c(-c3[nH]c(=O)c4ccc(Br)cc4c3O)c(O)c3ccccc3c2O)C(=O)c2cc(Br)ccc21 | -8.73% (active) |
| CC[C@]1(O)C[C@@H]2CN(Cc3c([nH]c4ccccc34)[C@@](C(=O)OC)(c3cc4c(cc3OC)N(C)[C@H]3[C@@](O)(C(=O)OC)[C@H](OC(C)=O)[C@]5(CC)[C@@H]6C[C@@H]6CN6CC[C@]43[C@@H]65)C2)C1 | 0.275% (active) |
| CCOC(=O)[C@H](CSSc1ncnc2cc[nH]c12)NC(=O)[C@@H](C)c1ccc2cc(OC)ccc2c1 | 28.2% (inactive) |
| Cc1nc(Nc2cccnc2)sc1C(=O)/C=C/c1ccc(F)cc1 | 89.2% (inactive) |
